Experimental data: PubChem BioAssay (EPA / NIEHS)
Where “and” joins values, the source holds several entries; their conditions need not be identical. Equal values may be shown once. Where a structure was tested more than once in an assay, its records may differ in their call. Calls of active or inactive are those of the source. How the source made its calls: active means hit-call score of the fitted dose curve at least 0.9, where 1 is the maximum; inactive means score below 0.9.

Assays:
[1] = ATG_GLI_CIS: Attagene CIS-FACTORIAL HepG2 Assay for human Zinc Finger Protein GLI1 (AID 2282945); details: HepG2, Attagene cis-factorial reporter mRNA, GLI element; actives raise or lower the signal
How it was run: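 HepG2 cells transiently transfected with cis-promoter multiplexed reporter units report endogenous transcription factor activity. After 24 h chemical exposure, reporter mRNA was quantified by RT-PCR, 6-FAM labelling, HpaI digestion and capillary electrophoresis, with bidirectional fitting against DMSO.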

[2] = molecular target: Bile acid receptor (Homo sapiens) (UniProt Q96RI1); test: ATG_IR1_CIS: Attagene CIS-FACTORIAL HepG2 Assay for human Nuclear Receptor Subfamily 1 Group H Member 4 (NR1H4), IR1 submotif (AID 2282946); details: IR1 reporter transcription, actives raise or lower the signal
How it was run: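 Transient MRTU transfection, HepG2; 24 h dosing; RNA → RT-PCR → 6-FAM primer extension → HpaI digest → capillary electrophoresis fluorescence. Gain/loss of signal fitted relative to DMSO.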

[3] = ATG_GRE_CIS: Attagene CIS-FACTORIAL HepG2 Assay for human Glucocorticoid Response Elements (GRE) (AID 2282947); details: HepG2 GRE cis-reporter, Attagene multiplex mRNA; actives raise or lower the signal
How it was run: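 HepG2 cells transiently transfected with multiple cis-promoter reporter units measure endogenous TF activity; 24 h compound exposure. Reporter mRNA quantified by RT-PCR, FAM labelling, HpaI digestion and capillary electrophoresis; bidirectional fit vs DMSO baseline.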

[4] = ATG_ISRE_CIS: Attagene CIS-FACTORIAL HepG2 Assay for human Interferon Regulatory Factor 1 (IRF1) binding to an Interferon-Stimulated Response Element (ISRE) (AID 2282948); details: HepG2 ISRE cis-reporter (Attagene), mRNA transcription readout; actives raise or lower the signal
How it was run: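 HepG2 cells transiently transfected with multiplexed cis-promoter reporter units; after 24 h compound exposure, reporter mRNA quantified by RT-PCR, FAM labelling, HpaI digestion and capillary electrophoresis. Bidirectional fit versus DMSO baseline.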

[5] = ATG_M_32_CIS: Attagene CIS-FACTORIAL HepG2 Assay for M32 Transcription Factor (Internal Marker) (AID 2282949); details: HepG2 Attagene cis-factorial M32 reporter, mRNA; actives raise or lower the signal;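 further: background control marker of the multiplexed CIS panel rather than a real target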
How it was run: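 Internal background marker read-out: RT-PCR/capillary electrophoresis fluorescence of reporter transcripts from transiently transfected HepG2 cells after 24 h chemical exposure. Activity fitted bidirectionally relative to DMSO negative control.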

[6] = ATG_M_06_CIS: Attagene CIS-FACTORIAL HepG2 Assay for M06 Transcription Factor (Internal Marker) (AID 2282950); details: HepG2 Attagene CIS-FACTORIAL M06 internal marker reporter; actives raise or lower the signal
How it was run: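 One of many multiplexed endpoints: HepG2 reporter mRNA after 24 h dosing, detected by RT-PCR and capillary electrophoresis fluorescence; gain or loss of signal analysed against DMSO.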

[7] = molecular target: Hypoxia-inducible factor 1-alpha (Homo sapiens) (UniProt Q16665); test: ATG_HIF1a_CIS: Attagene CIS-FACTORIAL HepG2 Assay for human Hypoxia Inducible Factor 1 (HIF1A) (AID 2282951); details: HepG2 Attagene cis-factorial HIF1a reporter transcription; actives raise or lower the signal
How it was run: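 Activity is fitted in both directions relative to DMSO. Reporter transcripts are read by RT-PCR, fluorescent primer extension and capillary electrophoresis after 24 h chemical treatment. The cells are HepG2 carrying transiently transfected cis-element-driven reporter units responding to endogenous factors.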

[8] = molecular target: Hepatocyte nuclear factor 6 (Homo sapiens) (UniProt Q9UBC0); test: ATG_HNF6_CIS: Attagene CIS-FACTORIAL HepG2 Assay for human Hepatocyte Nuclear Factor 6 (HNF6) (AID 2282952); details: HepG2 Attagene cis-factorial HNF6 reporter transcription; actives raise or lower the signal
How it was run: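 HepG2 cells transiently transfected with cis-element-driven multiple reporter transcription units, dosed 24 h; reporter mRNA quantified by RT-PCR, FAM primer extension, HpaI digestion and capillary electrophoresis; bidirectional fit versus DMSO baseline.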

[9] = molecular target: Heat shock factor protein 1 (Homo sapiens) (UniProt Q00613); test: ATG_HSE_CIS: Attagene CIS-FACTORIAL HepG2 Assay for human Heat Shock Transcription Factor 1 (HSE) (AID 2282953); details: HepG2 HSE cis-reporter, Attagene RNA transcription; actives raise or lower the signal
How it was run: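 Using HepG2 with transfected cis-driven reporter constructs, compound effects on endogenous factor activity are scored as reporter mRNA change at 24 h. Detection: RT-PCR, HpaI digestion, capillary electrophoresis; bidirectional fitting to DMSO.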

[10] = ATG_MRE_CIS: Attagene CIS-FACTORIAL HepG2 Assay for human Metal Responsive Element (MRE) (AID 2282954); details: HepG2 MRE cis-reporter transcription, Attagene multiplex; actives raise or lower the signal
How it was run: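 HepG2 cells transiently transfected with multiple cis-element reporter units measure endogenous MTF1-driven transcription. After 24 h compound exposure, reporter mRNA is quantified by RT-PCR with 6-FAM labelling, HpaI digestion and capillary electrophoresis; bidirectional fits versus DMSO.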

[11] = ATG_PBREM_CIS: Attagene CIS-FACTORIAL HepG2 Assay for human Phenobarbital-responsive Enhancer Module (PBREM) (AID 2282955); details: HepG2 PBREM cis-reporter, Attagene multiplexed transcription; actives raise or lower the signal
How it was run: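 Endogenous transcription factor activity was read from reporter transcripts in transiently transfected human HepG2 liver cells after 24 h dosing. RT-PCR products were fluorescently labelled, HpaI-cut and sized by capillary electrophoresis; activity fitted bidirectionally against DMSO baseline.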

[12] = molecular target: Paired box protein Pax-6 (Homo sapiens) (UniProt P26367); test: ATG_Pax6_CIS: Attagene CIS-FACTORIAL HepG2 Assay for human Paired Box 6 (PAX6) (AID 2282956); details: HepG2 CIS-FACTORIAL PAX6 reporter transcription, RNA readout; actives raise or lower the signal
How it was run: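 HepG2 cells transiently transfected with multiplexed cis-promoter reporter units (endogenous TF activity) were dosed for 24 h. Reporter mRNA was quantified by RT-PCR, 6-FAM labeling, HpaI digestion and capillary electrophoresis; bidirectional fitting versus DMSO baseline.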

[13] = ATG_PXRE_CIS: Attagene CIS-FACTORIAL HepG2 Assay for human Pregnane X Receptor Element (PXRE) (AID 2282957); details: HepG2 Attagene CIS-FACTORIAL PXRE reporter, mRNA; actives raise or lower the signal
How it was run: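 HepG2 cells transiently transfected with cis-regulated multiple reporter transcription units; endogenous factor activity measured as reporter mRNA 24 h after dosing. RT-PCR, fluorescent primer extension, HpaI digestion, capillary electrophoresis; bidirectional fit versus DMSO baseline.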

[14] = ATG_PPRE_CIS: Attagene CIS-FACTORIAL HepG2 Assay for human Peroxisome Proliferator-activated Response Element (PPRE) (AID 2282958); details: HepG2 PPRE cis-element reporter, Attagene transcription factor profiling; actives raise or lower the signal
How it was run: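 Endogenous PPRE-driven transcription is measured in HepG2 cells carrying transfected multi-reporter constructs. Reporter transcripts are quantified by RT-PCR, HpaI digestion and capillary electrophoresis 24 h after dosing. DMSO baseline, bidirectional fit.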

[15] = ATG_RORE_CIS: Attagene CIS-FACTORIAL HepG2 Assay for human RAR-related Orphan Receptor Element (RORE) (AID 2282959); details: HepG2 Attagene cis-factorial RORE reporter, mRNA; actives raise or lower the signal
How it was run: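 RORE reporter transcripts reflecting endogenous factor activity were read after 24 h compound exposure of transfected HepG2 cells, using reverse transcription, PCR, fluorescent labelling and capillary electrophoresis sizing. Gain or loss fitted against DMSO.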

[16] = ATG_Sox_CIS: Attagene CIS-FACTORIAL HepG2 Assay for human SRY-box transcription factor (SOX) (AID 2282960); details: HepG2 Attagene cis-factorial SOX reporter, mRNA; actives raise or lower the signal
How it was run: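 Reporter transcripts, measured by RT-PCR and capillary electrophoresis of labelled fragments, report endogenous SOX transcription factor activity. Transiently transfected human HepG2 cells receive chemical for 24 h; changes in either direction are fitted relative to DMSO.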

[17] = molecular target: Transcription factor Sp1 (Homo sapiens) (UniProt P08047); test: ATG_Sp1_CIS: Attagene CIS-FACTORIAL HepG2 Assay for human Specificity Protein 1 (Sp1) (AID 2282961); details: HepG2 Sp1 cis-reporter transcription, actives raise or lower the signal
How it was run: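 Read-out is reporter transcript level, measured by RT-PCR and fluorescent capillary electrophoresis after 24 h chemical treatment. System: transiently transfected HepG2 cells reporting endogenous transcription factor activity; gain or loss fitted against DMSO baseline.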

[18] = ATG_SREBP_CIS: Attagene CIS-FACTORIAL HepG2 Assay for human Sterol Regulatory Element Binding (SREBP) (AID 2282962); details: HepG2 Attagene cis-factorial SREBP reporter, mRNA; actives raise or lower the signal
How it was run: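 HepG2 cells transiently transfected with multiplexed cis-element reporter units report endogenous transcription factor activity. After 24 h of chemical exposure, reporter mRNA was quantified by RT-PCR, 6-FAM labelling, HpaI digestion and capillary electrophoresis; bidirectional fits used DMSO as baseline.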

[19] = molecular target: Signal transducer and activator of transcription 3 (Homo sapiens) (UniProt P40763); test: ATG_STAT3_CIS: Attagene CIS-FACTORIAL HepG2 Assay for human Signal Transducer and Activator of Transcription 3 (STAT3) (AID 2282963); details: HepG2, Attagene cis-factorial STAT3 reporter transcription; actives raise or lower the signal
How it was run: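 HepG2 cells transiently transfected with cis-element-driven multiple reporter transcription units; after 24 h chemical exposure, reporter mRNA measured by RT-PCR, 6-FAM primer-extension labelling, HpaI digestion and capillary electrophoresis. Bidirectional fitting versus DMSO baseline.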

[20] = ATG_TA_CIS: Attagene CIS-FACTORIAL HepG2 Assay for human TA Basal Promoter (AID 2282964); details: HepG2 Attagene CIS-factorial TA basal promoter reporter; actives raise or lower the signal
How it was run: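 Transient MRTU transfection of HepG2 preceded 24 h compound exposure. Reporter mRNA levels were then read by RT-PCR with capillary electrophoresis, and this background-control endpoint was fitted bidirectionally to DMSO.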

Measured: AC50

Chain of Heat shock factor protein 1 (Homo sapiens) (Q00613 whole entry, looked up): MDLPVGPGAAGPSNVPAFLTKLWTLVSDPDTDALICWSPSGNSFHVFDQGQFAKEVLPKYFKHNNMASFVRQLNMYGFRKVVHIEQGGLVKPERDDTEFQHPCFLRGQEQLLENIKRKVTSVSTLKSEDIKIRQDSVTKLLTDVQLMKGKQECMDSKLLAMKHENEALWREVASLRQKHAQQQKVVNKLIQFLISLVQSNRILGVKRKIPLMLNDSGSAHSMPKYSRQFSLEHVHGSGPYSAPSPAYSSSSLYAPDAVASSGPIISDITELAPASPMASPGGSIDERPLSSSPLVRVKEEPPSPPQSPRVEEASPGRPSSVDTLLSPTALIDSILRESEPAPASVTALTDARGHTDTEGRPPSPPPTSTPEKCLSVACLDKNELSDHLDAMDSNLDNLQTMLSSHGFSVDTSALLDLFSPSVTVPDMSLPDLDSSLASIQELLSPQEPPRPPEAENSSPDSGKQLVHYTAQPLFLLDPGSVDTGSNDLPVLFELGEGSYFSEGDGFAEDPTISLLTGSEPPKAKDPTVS
Chain of Hepatocyte nuclear factor 6 (Homo sapiens) (Q9UBC0 whole entry, looked up): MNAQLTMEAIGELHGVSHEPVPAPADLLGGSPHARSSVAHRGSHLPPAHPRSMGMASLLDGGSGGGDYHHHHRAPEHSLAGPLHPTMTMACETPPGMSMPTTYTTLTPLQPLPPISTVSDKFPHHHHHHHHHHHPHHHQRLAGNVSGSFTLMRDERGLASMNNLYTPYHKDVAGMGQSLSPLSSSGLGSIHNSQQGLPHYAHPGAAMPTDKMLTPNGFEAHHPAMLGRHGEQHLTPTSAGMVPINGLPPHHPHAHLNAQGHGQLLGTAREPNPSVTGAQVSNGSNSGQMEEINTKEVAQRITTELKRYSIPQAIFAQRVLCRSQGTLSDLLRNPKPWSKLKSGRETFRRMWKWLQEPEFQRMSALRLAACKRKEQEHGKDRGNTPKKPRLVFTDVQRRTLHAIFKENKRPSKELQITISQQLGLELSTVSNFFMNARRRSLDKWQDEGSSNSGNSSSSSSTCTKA
Chain of Transcription factor Sp1 (Homo sapiens) (P08047 whole entry, looked up): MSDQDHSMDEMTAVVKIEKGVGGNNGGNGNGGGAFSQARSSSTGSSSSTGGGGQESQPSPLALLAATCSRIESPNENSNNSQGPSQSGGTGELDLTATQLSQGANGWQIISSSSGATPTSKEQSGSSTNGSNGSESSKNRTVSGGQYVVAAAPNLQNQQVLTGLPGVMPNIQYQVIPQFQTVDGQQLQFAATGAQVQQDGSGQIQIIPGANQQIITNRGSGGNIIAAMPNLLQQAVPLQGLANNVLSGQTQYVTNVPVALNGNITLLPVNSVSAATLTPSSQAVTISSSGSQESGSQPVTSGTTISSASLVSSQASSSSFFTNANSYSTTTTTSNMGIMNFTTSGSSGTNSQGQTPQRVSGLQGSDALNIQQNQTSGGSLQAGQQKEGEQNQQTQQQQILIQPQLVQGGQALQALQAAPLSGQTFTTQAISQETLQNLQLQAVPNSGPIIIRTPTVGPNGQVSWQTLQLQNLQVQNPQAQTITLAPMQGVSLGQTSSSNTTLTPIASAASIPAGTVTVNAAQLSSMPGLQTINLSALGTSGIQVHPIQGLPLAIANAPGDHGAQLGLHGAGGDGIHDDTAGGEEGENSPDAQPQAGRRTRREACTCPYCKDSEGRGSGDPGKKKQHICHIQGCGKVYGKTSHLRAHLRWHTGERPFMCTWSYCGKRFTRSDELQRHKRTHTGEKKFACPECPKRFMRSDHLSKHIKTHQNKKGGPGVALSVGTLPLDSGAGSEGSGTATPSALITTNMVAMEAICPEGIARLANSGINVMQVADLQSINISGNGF
Chain of Hypoxia-inducible factor 1-alpha (Homo sapiens) (Q16665 whole entry, looked up): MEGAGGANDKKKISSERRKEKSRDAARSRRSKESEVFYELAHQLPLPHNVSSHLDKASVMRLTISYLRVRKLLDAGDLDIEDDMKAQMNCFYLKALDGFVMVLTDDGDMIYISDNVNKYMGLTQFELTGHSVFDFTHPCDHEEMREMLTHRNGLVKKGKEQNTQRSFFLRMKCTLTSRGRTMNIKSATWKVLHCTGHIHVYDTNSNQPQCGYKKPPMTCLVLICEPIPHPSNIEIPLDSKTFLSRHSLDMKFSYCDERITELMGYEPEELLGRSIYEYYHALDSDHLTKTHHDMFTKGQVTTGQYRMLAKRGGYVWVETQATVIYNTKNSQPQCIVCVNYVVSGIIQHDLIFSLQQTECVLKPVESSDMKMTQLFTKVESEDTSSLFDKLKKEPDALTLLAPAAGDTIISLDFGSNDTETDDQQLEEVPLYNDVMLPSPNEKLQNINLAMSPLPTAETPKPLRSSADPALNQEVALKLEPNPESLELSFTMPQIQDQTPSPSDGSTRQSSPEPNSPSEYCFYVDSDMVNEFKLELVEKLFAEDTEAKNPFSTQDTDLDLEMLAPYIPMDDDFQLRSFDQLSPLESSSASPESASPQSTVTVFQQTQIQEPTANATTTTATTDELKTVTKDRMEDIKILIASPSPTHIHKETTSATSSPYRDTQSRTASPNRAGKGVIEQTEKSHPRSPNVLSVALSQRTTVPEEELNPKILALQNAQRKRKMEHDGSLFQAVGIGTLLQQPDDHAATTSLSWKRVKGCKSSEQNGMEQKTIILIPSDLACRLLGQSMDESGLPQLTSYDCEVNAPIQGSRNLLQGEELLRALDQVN
Chain of Signal transducer and activator of transcription 3 (Homo sapiens) (P40763 whole entry, looked up): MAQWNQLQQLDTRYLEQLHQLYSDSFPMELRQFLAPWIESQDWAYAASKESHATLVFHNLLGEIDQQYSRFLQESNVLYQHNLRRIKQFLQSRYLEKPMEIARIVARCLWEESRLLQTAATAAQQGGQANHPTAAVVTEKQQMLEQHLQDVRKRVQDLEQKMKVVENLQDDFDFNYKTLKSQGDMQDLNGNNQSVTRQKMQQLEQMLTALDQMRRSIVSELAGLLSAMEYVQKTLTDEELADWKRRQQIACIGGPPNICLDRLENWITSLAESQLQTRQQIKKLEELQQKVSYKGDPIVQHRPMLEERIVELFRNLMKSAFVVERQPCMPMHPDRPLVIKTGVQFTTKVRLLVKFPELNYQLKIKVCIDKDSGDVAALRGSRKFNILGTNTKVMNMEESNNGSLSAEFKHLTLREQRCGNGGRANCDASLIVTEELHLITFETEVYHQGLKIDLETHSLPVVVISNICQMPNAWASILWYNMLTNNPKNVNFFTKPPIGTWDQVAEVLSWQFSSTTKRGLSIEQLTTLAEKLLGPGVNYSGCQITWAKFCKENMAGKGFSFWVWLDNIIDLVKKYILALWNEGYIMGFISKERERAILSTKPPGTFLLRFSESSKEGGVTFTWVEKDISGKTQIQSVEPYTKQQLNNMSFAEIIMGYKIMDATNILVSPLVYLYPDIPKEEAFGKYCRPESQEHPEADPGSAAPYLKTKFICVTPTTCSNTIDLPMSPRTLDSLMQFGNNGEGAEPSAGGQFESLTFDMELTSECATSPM
Chain of Paired box protein Pax-6 (Homo sapiens) (P26367 whole entry, looked up): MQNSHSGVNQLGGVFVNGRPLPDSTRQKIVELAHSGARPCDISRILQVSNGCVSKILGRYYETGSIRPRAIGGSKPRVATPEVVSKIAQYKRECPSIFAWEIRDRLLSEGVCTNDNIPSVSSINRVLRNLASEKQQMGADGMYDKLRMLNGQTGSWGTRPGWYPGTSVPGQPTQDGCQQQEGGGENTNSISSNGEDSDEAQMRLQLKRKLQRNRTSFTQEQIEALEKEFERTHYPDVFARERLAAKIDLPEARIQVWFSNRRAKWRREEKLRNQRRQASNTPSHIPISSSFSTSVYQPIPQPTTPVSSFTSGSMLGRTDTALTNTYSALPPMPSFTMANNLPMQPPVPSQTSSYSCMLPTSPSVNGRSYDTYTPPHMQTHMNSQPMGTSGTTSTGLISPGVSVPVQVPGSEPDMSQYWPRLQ
Chain of Bile acid receptor (Homo sapiens) (Q96RI1 whole entry, looked up): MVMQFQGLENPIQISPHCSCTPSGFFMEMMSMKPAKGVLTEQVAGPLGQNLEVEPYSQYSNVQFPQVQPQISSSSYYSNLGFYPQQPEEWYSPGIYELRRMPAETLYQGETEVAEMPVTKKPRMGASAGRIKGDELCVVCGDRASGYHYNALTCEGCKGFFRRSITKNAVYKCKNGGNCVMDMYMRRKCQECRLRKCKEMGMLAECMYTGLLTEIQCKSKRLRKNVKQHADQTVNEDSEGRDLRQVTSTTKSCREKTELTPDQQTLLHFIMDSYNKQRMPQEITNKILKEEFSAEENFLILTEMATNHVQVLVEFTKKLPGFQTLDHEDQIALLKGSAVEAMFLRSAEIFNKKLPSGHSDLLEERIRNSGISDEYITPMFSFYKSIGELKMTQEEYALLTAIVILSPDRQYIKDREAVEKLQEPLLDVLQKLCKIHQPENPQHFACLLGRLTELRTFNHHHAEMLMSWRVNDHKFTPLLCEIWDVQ

CC/C=C\CCOC(C)=O
active: [13] 70 µM
inactive: all other assays above

CCC(=O)OCCc1ccccc1
not listed: [15]
inactive: all other assays above

FC(F)(F)C(F)(F)C(F)(F)C(F)(F)C(F)(F)CCI
active: [13] 39.9 µM
not listed: [15]
inactive: all other assays above

OCC(F)(F)C(F)(F)C(F)(F)C(F)F
not listed: [15]
inactive: all other assays above

C(=C(c1ccccc1)c1ccccc1)c1ccccc1
active: [13] 4.4 µM
not listed: [10]
inactive: all other assays above

CCCCCCC(C)OC(=O)CCCCC(=O)OC(C)CCCCCC (configuration not stated)
active: [13] 12.8 µM
inactive: all other assays above

O=C(O)C(F)(F)C(F)(F)C(F)(F)C(F)(F)C(F)(F)C(F)(F)C(F)(F)C(F)(F)C(F)(F)C(F)(F)C(F)(F)C(F)(F)F
inactive: all assays above

FC(F)(F)C(F)(F)CNCC(F)(F)C(F)(F)F
not listed: [15]
inactive: all other assays above

C=CC/C=C/C/C=C/C/C=C/C
inactive: all assays above

OCCCC(F)(F)C(F)(F)C(F)(F)C(F)(F)C(F)(F)C(F)(F)C(F)(F)F
active: [3] 96.3 µM | [5] 233 µM | [7] 197 µM | [8] 83 µM | [11] 150 µM | [12] 50 µM and 41.8 µM | [13] 79.6 µM | [15] 247 µM | [16] 68.9 µM | [17] 96.5 µM | [18] 50 µM | [19] 78.9 µM
inactive: [1] | [2] | [3] | [4] | [5] | [6] | [7] | [8] | [11] | [13] | [14] | [15] | [16] | [17] | [18] | [19] | [20]

C=CC(=O)OCC(F)(F)C(F)(F)C(F)(F)C(F)(F)C(F)(F)C(F)(F)C(F)(F)F
not listed: [15]
inactive: all other assays above

CC(Cc1ccc(O)c(O)c1)C(C)Cc1ccc(O)c(O)c1 (configuration not stated)
active: [7] 8.95 µM | [9] 57.7 µM | [10] 22.3 µM | [11] 9.19 µM | [12] 22.1 µM | [13] 8.39 µM | [15] 6.13 µM | [16] 33.4 µM | [17] 8.73 µM | [20] 18.4 µM
inactive: all other assays above

N=C(N)C(F)(F)C(F)(F)C(F)(F)C(F)(F)C(F)(F)C(F)(F)C(F)(F)F
active: [7] 242 µM
not listed: [15]
inactive: all other assays above
